This passage reports inhibition results from ChEMBL document CHEMBL1961873, “Compounds: GSK PKIS; Assays: Nanosyn kinase panel” (2012).

For orientation: inhibition means the relative decrease from the control value, in per cent.

The structures appear in SMILES notation.

Assay [1] has as its target Mitogen-activated protein kinase 3 (Homo sapiens) (UniProt P27361). Conditions: at 1 µM.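 Note: values are mean percent inhibition of MAPK3.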
Assay [2] addresses SRSF protein kinase 3 (Homo sapiens) (UniProt Q9UPE1). The note with it: at 0.1 µM.
Assay [3] shares this target. The note with it: at 1 µM.
Assay [4] deals with Mitogen-activated protein kinase 14 (Homo sapiens) (UniProt Q16539). The note with it: at 0.1 µM.
Assay [5] has the same target. Conditions: at 1 µM.
The target of assay [6] is Mitogen-activated protein kinase 11 (Homo sapiens) (UniProt Q15759). The note with it: at 0.1 µM.
For assay [7] the target is unchanged. The note with it: at 1 µM.
The target in assay [8] is T1, Mitogen-activated protein kinase 13 (Homo sapiens) (UniProt O15264).
T1 sequence (whole entry): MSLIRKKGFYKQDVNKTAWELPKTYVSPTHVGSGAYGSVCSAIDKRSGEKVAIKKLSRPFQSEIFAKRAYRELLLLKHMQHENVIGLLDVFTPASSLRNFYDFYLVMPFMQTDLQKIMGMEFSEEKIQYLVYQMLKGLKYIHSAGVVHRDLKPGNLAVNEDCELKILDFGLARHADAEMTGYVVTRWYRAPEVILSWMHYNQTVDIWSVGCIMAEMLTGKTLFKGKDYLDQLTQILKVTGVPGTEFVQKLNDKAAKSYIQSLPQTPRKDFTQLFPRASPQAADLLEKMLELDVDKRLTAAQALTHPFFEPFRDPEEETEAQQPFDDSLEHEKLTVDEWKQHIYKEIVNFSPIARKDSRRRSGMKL
Conditions: at 0.1 µM.

For assay [9], the target named is T1, Mitogen-activated protein kinase 13 (Homo sapiens). The note with it: at 1 µM.
In assay [10] the target is T2, Mitogen-activated protein kinase 12 (Homo sapiens) (UniProt P53778).
T2 sequence (whole entry): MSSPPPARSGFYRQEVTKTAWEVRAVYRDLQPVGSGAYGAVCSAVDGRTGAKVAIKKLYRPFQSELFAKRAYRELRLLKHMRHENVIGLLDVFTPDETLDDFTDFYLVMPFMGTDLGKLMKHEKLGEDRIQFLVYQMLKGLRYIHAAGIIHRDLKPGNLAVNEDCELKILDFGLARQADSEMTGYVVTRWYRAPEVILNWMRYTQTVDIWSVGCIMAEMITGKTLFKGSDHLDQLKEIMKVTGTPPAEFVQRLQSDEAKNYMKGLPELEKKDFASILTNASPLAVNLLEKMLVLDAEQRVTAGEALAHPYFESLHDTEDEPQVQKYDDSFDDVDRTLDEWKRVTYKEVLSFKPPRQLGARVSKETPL
Conditions: at 0.1 µM.

In assay [11] the target is T2, Mitogen-activated protein kinase 12 (Homo sapiens). Conditions: at 1 µM.
Assay [12] has as its target SRSF protein kinase 1 (Homo sapiens) (UniProt Q96SB4). Conditions: at 0.1 µM.
Assay [13] shares this target. The note with it: at 1 µM.
Assay [14] addresses Phosphatidylinositol 4,5-bisphosphate 3-kinase catalytic subunit alpha isoform (Homo sapiens) (UniProt P42336). Conditions: at 0.1 µM.
For assay [15] the target is unchanged. Conditions: at 1 µM.
Assay [16] deals with T3, Phosphatidylinositol 4,5-bisphosphate 3-kinase catalytic subunit delta isoform (Homo sapiens) (UniProt O00329).
T3 sequence (whole entry): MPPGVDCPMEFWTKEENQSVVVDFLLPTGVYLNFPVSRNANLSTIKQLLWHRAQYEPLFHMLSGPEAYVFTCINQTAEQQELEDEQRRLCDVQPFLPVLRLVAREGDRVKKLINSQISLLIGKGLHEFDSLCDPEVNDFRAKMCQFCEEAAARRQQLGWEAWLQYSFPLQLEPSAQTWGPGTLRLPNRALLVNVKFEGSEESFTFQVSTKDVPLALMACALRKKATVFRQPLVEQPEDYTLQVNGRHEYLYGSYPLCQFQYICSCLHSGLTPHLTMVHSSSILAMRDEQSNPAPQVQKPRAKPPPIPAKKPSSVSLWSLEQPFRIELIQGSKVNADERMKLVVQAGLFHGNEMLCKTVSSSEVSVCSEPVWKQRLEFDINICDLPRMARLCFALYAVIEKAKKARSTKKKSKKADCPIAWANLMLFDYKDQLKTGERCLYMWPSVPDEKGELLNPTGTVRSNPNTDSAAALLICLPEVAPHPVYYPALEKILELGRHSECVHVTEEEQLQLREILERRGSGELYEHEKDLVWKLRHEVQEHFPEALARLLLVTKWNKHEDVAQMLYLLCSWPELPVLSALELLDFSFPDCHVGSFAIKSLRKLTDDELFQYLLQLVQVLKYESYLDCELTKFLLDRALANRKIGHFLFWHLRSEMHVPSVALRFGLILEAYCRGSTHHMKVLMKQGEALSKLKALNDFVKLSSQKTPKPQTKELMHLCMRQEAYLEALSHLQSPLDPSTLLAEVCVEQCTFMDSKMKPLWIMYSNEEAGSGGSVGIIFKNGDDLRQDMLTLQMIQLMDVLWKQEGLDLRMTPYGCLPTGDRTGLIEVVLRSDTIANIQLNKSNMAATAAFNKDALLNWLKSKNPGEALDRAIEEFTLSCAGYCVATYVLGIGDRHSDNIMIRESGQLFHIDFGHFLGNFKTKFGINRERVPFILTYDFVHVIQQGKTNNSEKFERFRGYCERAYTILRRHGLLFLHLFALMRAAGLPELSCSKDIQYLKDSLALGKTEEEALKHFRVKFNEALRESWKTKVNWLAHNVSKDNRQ
Conditions: at 0.1 µM.

In assay [17] the target is T3, Phosphatidylinositol 4,5-bisphosphate 3-kinase catalytic subunit delta isoform (Homo sapiens). The note with it: at 1 µM.
Assay [18] concerns the target Phosphatidylinositol 4-kinase beta (Homo sapiens) (UniProt Q9UBF8). Conditions: at 0.1 µM.
Assay [19] has the same target. The note with it: at 1 µM.
The target in assay [20] is Sphingosine kinase 1 (Homo sapiens) (UniProt Q9NYA1). Conditions: at 0.1 µM.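 Note: mean percent inhibition of SPHK1 activity, measured within the GSK PKIS screening panel.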
Sequence of Sphingosine kinase 1 (Homo sapiens) (Q9NYA1 whole entry): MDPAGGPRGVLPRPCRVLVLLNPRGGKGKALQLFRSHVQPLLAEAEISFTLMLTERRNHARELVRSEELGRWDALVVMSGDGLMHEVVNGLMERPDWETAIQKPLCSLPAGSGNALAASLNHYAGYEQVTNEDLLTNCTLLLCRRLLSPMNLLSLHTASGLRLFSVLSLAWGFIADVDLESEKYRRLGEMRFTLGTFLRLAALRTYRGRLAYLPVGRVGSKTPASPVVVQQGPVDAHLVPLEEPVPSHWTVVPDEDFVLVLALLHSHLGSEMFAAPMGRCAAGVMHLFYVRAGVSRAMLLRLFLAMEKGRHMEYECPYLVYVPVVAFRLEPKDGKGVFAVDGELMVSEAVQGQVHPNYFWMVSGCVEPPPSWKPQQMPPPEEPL

Sequence of Mitogen-activated protein kinase 14 (Homo sapiens) (Q16539 whole entry): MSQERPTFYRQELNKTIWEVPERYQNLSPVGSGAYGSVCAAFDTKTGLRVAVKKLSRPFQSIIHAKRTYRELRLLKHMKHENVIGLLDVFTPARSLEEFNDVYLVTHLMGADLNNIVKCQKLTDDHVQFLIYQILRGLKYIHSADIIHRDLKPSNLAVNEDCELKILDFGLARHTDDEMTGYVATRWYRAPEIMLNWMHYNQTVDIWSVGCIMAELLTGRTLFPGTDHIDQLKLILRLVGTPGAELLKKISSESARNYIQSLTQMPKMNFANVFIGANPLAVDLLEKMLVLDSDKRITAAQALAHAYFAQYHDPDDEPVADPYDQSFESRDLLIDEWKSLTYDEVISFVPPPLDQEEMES
Sequence of Mitogen-activated protein kinase 11 (Homo sapiens) (Q15759 whole entry): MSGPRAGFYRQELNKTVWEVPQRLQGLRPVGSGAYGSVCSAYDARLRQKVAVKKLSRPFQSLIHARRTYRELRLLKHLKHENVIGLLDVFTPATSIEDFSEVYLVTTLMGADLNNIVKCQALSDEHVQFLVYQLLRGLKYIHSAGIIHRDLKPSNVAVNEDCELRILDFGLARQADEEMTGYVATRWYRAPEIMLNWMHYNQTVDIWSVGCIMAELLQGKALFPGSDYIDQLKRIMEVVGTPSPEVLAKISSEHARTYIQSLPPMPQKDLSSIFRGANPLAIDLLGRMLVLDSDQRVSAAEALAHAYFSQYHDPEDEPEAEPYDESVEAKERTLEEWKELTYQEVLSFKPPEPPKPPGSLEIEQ
Sequence of Phosphatidylinositol 4-kinase beta (Homo sapiens) (Q9UBF8 2-816 limits assumed): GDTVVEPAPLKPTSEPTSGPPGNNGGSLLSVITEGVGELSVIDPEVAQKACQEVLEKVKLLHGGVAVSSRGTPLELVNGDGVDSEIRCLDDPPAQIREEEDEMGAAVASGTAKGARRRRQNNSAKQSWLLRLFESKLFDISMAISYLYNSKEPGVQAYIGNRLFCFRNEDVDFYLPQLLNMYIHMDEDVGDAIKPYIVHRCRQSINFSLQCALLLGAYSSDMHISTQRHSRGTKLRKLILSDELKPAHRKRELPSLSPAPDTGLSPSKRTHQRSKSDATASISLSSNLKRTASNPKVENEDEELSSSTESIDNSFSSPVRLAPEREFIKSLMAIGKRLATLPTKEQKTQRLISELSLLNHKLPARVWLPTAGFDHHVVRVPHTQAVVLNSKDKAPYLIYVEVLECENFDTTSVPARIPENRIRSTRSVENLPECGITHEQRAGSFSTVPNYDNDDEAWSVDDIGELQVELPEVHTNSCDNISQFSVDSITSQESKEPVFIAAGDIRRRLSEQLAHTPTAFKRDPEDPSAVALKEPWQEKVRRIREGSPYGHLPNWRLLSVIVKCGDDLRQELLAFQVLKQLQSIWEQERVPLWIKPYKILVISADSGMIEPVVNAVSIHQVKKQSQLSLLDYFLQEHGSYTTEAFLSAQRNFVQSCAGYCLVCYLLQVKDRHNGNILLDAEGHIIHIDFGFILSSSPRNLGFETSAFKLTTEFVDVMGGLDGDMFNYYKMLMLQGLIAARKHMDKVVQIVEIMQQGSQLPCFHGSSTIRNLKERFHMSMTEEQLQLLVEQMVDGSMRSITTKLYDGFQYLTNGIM
Sequence of SRSF protein kinase 3 (Homo sapiens) (Q9UPE1 whole entry): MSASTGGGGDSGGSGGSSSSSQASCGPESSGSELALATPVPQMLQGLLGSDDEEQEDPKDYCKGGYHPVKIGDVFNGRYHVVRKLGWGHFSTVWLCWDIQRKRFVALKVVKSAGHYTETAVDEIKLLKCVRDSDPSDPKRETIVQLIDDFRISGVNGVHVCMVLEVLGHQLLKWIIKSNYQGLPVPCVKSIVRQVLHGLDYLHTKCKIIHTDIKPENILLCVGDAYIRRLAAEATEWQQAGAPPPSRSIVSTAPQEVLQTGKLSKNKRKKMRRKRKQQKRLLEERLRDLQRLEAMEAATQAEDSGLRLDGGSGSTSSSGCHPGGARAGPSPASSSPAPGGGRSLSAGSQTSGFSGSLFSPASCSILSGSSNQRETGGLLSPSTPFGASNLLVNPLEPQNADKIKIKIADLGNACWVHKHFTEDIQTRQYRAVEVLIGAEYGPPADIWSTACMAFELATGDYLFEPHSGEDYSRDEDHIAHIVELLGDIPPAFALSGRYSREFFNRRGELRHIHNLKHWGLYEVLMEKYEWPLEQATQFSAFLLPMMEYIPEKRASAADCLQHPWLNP
Sequence of Phosphatidylinositol 4,5-bisphosphate 3-kinase catalytic subunit alpha isoform (Homo sapiens) (P42336 whole entry, canonical isoform): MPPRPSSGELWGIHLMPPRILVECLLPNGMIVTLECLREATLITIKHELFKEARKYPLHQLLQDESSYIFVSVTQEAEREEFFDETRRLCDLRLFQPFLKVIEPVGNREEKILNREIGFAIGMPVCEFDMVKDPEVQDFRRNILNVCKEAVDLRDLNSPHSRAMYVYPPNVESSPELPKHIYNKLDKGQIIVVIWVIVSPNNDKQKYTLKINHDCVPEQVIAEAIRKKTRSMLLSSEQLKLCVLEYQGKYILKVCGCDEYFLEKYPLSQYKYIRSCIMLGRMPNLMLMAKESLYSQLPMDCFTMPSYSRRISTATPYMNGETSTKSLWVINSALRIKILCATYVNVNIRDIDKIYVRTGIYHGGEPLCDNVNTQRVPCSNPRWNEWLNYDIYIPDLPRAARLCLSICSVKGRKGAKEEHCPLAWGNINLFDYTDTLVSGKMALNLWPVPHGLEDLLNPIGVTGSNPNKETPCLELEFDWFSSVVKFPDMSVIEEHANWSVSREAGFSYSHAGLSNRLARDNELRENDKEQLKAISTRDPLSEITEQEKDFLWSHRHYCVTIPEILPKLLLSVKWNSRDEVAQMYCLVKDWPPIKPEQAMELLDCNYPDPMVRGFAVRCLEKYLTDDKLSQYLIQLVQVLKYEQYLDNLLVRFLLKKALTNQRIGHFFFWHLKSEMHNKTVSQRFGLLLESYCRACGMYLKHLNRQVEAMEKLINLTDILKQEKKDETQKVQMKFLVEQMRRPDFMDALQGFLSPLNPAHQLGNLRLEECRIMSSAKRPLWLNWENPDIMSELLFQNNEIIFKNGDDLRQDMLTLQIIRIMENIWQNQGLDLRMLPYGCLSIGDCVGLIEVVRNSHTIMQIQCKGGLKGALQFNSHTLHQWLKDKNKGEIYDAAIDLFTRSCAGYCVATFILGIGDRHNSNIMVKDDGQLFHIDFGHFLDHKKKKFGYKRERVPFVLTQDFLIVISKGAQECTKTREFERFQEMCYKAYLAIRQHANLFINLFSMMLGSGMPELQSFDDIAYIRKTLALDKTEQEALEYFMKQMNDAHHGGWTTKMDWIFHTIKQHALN
Sequence of SRSF protein kinase 1 (Homo sapiens) (Q96SB4 whole entry): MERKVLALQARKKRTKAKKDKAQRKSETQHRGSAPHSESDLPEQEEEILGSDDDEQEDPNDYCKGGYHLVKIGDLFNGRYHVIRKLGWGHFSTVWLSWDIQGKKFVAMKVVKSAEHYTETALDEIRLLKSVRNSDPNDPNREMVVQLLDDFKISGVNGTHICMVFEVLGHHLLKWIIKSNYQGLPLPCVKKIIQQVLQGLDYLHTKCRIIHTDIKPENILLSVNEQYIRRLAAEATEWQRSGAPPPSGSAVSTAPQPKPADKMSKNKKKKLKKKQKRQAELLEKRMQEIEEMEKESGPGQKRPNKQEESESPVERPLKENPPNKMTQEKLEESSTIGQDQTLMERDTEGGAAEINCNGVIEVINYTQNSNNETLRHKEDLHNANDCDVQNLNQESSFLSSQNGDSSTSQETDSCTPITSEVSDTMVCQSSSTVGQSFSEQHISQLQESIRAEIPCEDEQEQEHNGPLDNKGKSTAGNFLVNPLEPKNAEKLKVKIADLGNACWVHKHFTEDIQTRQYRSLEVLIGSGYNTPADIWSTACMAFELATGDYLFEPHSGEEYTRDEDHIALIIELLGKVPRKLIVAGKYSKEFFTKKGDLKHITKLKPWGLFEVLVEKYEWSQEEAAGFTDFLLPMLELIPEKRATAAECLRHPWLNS
Sequence of Mitogen-activated protein kinase 3 (Homo sapiens) (P27361 whole entry): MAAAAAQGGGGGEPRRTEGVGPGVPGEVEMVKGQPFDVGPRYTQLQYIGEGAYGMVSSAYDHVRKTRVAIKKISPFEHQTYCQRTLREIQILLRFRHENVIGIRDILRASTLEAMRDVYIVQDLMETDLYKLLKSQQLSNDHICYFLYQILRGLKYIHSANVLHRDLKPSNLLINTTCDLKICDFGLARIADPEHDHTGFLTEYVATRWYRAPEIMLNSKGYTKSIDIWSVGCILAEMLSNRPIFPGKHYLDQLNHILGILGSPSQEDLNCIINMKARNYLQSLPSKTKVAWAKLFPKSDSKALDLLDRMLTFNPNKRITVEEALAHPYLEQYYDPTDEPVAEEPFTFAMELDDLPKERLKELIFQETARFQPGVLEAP

Consider `NC(=O)c1cccc(Nc2nccc(Nc3cccc(F)c3)n2)c1`, for which the inhibition in assay [1] is 1.21%; in assay [2], -1.02%; in assay [3], -0.91%; in [4], 2.29%; in assay [5], 2.5%; in assay [6] it was 0.85%. Moreover, the inhibition in assay [7] is 1.67%; in [8] it was -0.02%; in [9], 0.02%; in assay [10], 1.16%; in [11], 1.35%; in assay [12], -2.36%. The inhibition was -1.96% in assay [13]; -0.28% in assay [14]; 1.22% in assay [15]; -1.45% in assay [16]; -4.65% in assay [17]; 3.27% in [18]. Moreover, the inhibition worked out at 1.27% in assay [19] and 0.35% in assay [20].
On to `Cc1ccc(C(=O)NC2CC2)cc1-c1ccc2[nH]ncc2c1`, for which the inhibition in assay [1] is -2.12%; in assay [2], 2.03%; in assay [3], -0.89%; in assay [4], 3.93%; in [5], 52.8%; in [6], 4.23%. Further, the inhibition in [7] is 28.2%; in assay [8] it was -4.94%; in assay [9], -5.34%; in assay [10], -3.26%; in [11] it was -1.96%; in assay [12] it was -0.04%. Moreover, the inhibition in assay [13] was 1.22%; in assay [14], -3.9%; in [15], -3.53%; in assay [16], -1.94%; in assay [17] it was -0.26%; in [18], 4.33%. Moreover, the inhibition in assay [19] was -2.52%; in assay [20] it was -0.6%.
Regarding `Cc1ccc(Nc2ccnc(Nc3cccc(C(N)=O)c3)n2)cc1O`, the inhibition in [1] was determined as 5.1%; in assay [2], 0.91%; in assay [3], 7.12%; in assay [4] it was 4.41%; in [5] it was 28%; in assay [6], 3.7%. The inhibition is 17.7% in assay [7]; -1.12% in assay [8]; 4.69% in [9]; -1.03% in assay [10]; 1.74% in assay [11]; -1.01% in assay [12]. The inhibition in assay [13] came to 1.41%; in [14] it was 1.78%; in assay [15], 3.39%; in [16], 2.88%; in [17], 9.7%; in [18], 3.13%. The inhibition in assay [19] turned out to be 1.94%; in assay [20], 0.79%.
With `COC(=O)c1ccc2c(c1)C(=Cc1cc(Br)c(O)c(Br)c1)C(=O)N2`, the inhibition is 5.46% in assay [1]; 3.56% in assay [2]; -0.06% in assay [3]; 5.88% in [4]; 7.6% in assay [5]; 2.64% in assay [6]. Besides, the inhibition was 4.68% in assay [7]; 3.43% in [8]; 5.81% in assay [9]; 4.05% in [10]; 7.78% in assay [11]; -4.19% in assay [12]. Moreover, the inhibition is -1.41% in [13]; 20.2% in [14]; 71.1% in [15]; -9.64% in assay [16]; -7.81% in [17]; 43.6% in [18]. Further, the figures for the inhibition in assay [19] and in assay [20] were 87.4% and 1.25%, respectively.
In the case of `COc1ccc(-c2nn3ncccc3c2-c2ccnc(Nc3cccc(C(F)(F)F)c3)n2)cc1`, the inhibition is 1.1% in assay [1]; -2.11% in [2]; -1.47% in assay [3]; 15% in assay [4]; 57.8% in assay [5]; 7.58% in assay [6]. The inhibition in assay [7] is 24.7%; in [8] it was 2.68%; in assay [9], 1.86%; in assay [10] it was 2.04%; in assay [11], 2.35%; in assay [12], -2.17%. In addition, the inhibition in assay [13] is -1.48%; in assay [14] it was 2.28%; in assay [15], 2.8%; in assay [16], -0.05%; in assay [17] it was 2.34%; in assay [18], 4.99%. For the same molecule, the inhibition is -1.04% in assay [19] and 0.03% in assay [20].
Regarding `NS(=O)(=O)c1cccc(Nc2cc(-c3ccc(F)cc3)n[nH]2)c1`, the inhibition in assay [1] is 3.77%; in assay [2], -0.26%; in assay [3], 3.28%; in assay [4] it was 1.56%; in [5], 7.1%; in assay [6], 1.06%. For the same molecule, the inhibition in assay [7] is 5.29%; in assay [8] it was 2.2%; in assay [9] it was 2.89%; in [10], -0.78%; in [11] it was 1.49%; in assay [12] it was -1.05%. The inhibition in [13] is 3.13%; in assay [14] it was 1.31%; in assay [15], 3.66%; in [16] it was -0.13%; in [17] it was 0.5%; in assay [18], 2.18%. Also, the inhibition came to 0.88% in assay [19] and 0.58% in [20].
Take `COc1cccc(-n2nc(C)c3c(N/N=C(\C)c4ccncc4)ncnc32)c1`: the inhibition is -1.26% in assay [1]; -0.29% in assay [2]; -1.75% in assay [3]; 1.46% in assay [4]; 0.91% in assay [5]; 1.51% in assay [6]. Besides, the inhibition in [7] is 0.17%; in [8], -0.04%; in [9], -0.68%; in assay [10] it was -0.13%; in assay [11], 0.35%; in assay [12], -2.19%. For the same molecule, the inhibition in [13] was -2.27%; in assay [14] it was -0.84%; in assay [15], -0.14%; in [16] it was -1.39%; in assay [17], 6.02%; in assay [18], -2.42%. In addition, the inhibition in [19] was -3.63%; in [20], 1.12%.
